Results reported in PubChem BioAssay (NCATS).
Results filed as inconclusive are left out. The source made the active and inactive calls. The call rests on the fitted dose curve; in most records, active means well fitted curve in the direction sought with a large enough effect; inconclusive means small, poorly fitted or top-dose-only effect, or another doubt; inactive means no such curve, though single readings can be large; an effect the other way counts as inactive or inconclusive.

Experiments:
[1] = molecular target: Voltage-gated inwardly rectifying potassium channel KCNH2 (Homo sapiens) (UniProt Q12809); test: qHTS Assay for Small Molecule Inhibitors of the Human hERG Channel Activity (AID 588834);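 further: lower thallium flux fluorescence means stronger hERG block; nearly all actives have a fitted effect of over 50% in size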; further: potency means the concentration at half of the fitted maximal effect
Voltage-gated inwardly rectifying potassium channel KCNH2 (Homo sapiens), sequence (Q12809 whole entry, looked up): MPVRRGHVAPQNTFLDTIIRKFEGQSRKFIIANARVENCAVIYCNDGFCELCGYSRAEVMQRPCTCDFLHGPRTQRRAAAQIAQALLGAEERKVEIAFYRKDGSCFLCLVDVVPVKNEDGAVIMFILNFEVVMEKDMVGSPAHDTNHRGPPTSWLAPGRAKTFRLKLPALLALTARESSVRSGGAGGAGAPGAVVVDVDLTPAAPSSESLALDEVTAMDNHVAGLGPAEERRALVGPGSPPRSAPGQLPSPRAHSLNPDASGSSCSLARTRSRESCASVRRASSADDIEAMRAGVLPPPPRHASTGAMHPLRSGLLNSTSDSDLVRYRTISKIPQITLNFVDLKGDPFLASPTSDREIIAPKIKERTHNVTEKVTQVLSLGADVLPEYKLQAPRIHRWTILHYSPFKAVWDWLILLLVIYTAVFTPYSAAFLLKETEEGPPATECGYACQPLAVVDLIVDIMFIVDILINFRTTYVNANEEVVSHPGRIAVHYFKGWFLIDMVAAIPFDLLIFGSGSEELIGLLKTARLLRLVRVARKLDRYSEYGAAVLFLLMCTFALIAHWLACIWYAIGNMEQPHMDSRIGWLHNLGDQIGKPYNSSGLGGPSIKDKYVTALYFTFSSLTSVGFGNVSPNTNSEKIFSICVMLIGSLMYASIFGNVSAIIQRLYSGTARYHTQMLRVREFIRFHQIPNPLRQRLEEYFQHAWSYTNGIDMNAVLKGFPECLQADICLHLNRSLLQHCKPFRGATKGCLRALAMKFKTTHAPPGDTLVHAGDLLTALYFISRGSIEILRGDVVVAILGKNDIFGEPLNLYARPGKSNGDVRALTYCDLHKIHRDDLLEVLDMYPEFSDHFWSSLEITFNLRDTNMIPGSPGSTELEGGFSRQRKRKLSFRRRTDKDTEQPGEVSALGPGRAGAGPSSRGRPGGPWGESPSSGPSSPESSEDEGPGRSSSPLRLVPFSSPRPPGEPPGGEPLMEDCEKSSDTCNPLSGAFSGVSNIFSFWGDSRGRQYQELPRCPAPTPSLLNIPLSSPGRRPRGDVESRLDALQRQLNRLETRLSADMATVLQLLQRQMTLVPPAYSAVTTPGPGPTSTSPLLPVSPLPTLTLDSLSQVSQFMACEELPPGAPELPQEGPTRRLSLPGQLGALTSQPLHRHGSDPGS
In short: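 hERG block measured as reduced thallium-dye (FluxOR) fluorescence after stimulation buffer addition, read over 2 min. Cells were hERG-BacMam-transduced U2OS exposed to compound ~10 min […]; concentration-response fitted with Hill equation for AC50.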

[2] = molecular target: Luciferin 4-monooxygenase (Photinus pyralis) (UniProt P08659); test: Biochemical firefly luciferase enzyme assay for NPC (AID 624030);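 further: purified P. pyralis luciferase at 10 nM with luciferin and ATP substrate; series mostly up to about 59 µM; nearly all actives have a fitted effect of over 70% in size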
Luciferin 4-monooxygenase (Photinus pyralis), sequence (P08659 whole entry, looked up): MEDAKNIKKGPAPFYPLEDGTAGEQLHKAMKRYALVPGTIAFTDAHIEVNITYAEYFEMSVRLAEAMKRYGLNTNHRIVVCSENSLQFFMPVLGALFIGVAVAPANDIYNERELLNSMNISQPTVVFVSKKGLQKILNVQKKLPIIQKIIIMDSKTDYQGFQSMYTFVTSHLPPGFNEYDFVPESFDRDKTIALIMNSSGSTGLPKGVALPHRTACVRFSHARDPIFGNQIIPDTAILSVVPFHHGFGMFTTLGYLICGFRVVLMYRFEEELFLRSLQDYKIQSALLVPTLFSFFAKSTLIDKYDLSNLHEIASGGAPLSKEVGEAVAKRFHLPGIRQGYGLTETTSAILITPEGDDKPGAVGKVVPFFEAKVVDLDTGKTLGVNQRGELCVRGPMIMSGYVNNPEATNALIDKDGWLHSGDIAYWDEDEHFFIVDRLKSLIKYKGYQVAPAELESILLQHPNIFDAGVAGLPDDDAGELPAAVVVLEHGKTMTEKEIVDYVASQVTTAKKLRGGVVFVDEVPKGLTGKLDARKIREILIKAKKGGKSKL
In short: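 Direct inhibition of firefly luciferase enzyme (10 nM final, 50 mM Tris Acetate) assessed by luminescence within 5 minutes. Percent activity scaled between DMSO and PTC124 positive control, with concentration-effect curves classified by fit quality and response.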

[3] = S16 Schwann cell viability assay (CellTiter-Glo assay) (AID 624031);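 further: cellular ATP luminescence as a viability measure; series mostly up to about 58 µM; nearly all actives have a fitted effect of over 70% in size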
In short: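 Luminescent ATP read-out (CellTiter-Glo) after 24 h compound exposure of native S16 rat Schwann cells at 37 °C. Signals were normalized between cell-free wells and DMSO-treated cells, set as 0% activity.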

[4] = S16 Schwann cell PMP22 intronic element firefly luciferase assay (AID 624032); further: nearly all actives have a fitted effect of over 30% in size; further: potency means the concentration at half of the fitted maximal effect
In short: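 Luciferase reporter of PMP22 intronic-element expression in stably transfected S16 rat Schwann cells, read by ONE-Glo luminescence after 24 h compound exposure at 37 C. Activity scaled between DMSO (0%) and positive-control PTC124; concentration-effect curves quality-classified.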

Measured: Potency

NCCc1ccn[nH]1
inactive: all assays above

OCc1ccccc1O
inactive: all assays above

Nc1ccc(C(=O)Nc2ccccc2N)cc1
inactive: all assays above

COc1cc(C(=S)N2CCOCC2)cc(OC)c1OC
inactive: all assays above

CCOC(=O)COc1ccc2c(C)c(CCN(CC)CC)c(=O)oc2c1Cl
active: [1] 12.6 µM
inactive: [2] | [4]

CCN(CC)CCNC(=O)COc1ccc(Cl)cc1
active: [1] 14.1 µM
inactive: all other assays above

Nc1ccc(/C=C/c2ccc(N)cc2S(=O)(=O)O)c(S(=O)(=O)O)c1
inactive: [1] | [3] | [4]

C[C@@H]1C[C@H]2[C@@H]3CCC4=CC(=O)C=C[C@]4(C)[C@@]3(F)[C@@H](O)C[C@]2(C)[C@H]1C(=O)CO
inactive: all assays above

CCn1cc(C(=O)O)c(=O)c2cnc(N3CCCC3)nc21
inactive: all assays above

O=C1CCC(c2ccc(-n3ccnc3)cc2)=NN1
inactive: all assays above

Oc1c(I)cc(I)c2cccnc12
inactive: [1] | [2]
active: [4] 8.09 µM

c1ccc(CNCCNCc2ccccc2)cc1
inactive: all assays above

CC[N+](CC)(CCNC(=O)C(=O)NCC[N+](CC)(CC)Cc1ccccc1Cl)Cc1ccccc1Cl
inactive: all assays above

C1CCc2nnnn2CC1
inactive: all assays above
